From PubChem
SARS PLpro yeast = SARS-CoV PLP inhibition in yeast. S. cerevisiae expressing SARS-CoV PLpro, growth rescue. Potency, µM (top dose mostly 32.9 µM), for the others: at the top dose activity, positive = growth rescue, most hits filed as activators. 0.19% of 330,000 active. AID 485353; calls by dose curve; note: potency is the fitted concentration of half-maximal effect; 0% is about no effect; nearly all actives have a fitted effect of over 55% in size
NS1 inh = inhibitors of influenza NS1 protein function. 0.4% of 270,000 active. Potency, µM (titrated, usually from 46.1 µM), for the others: at the top dose activity, positive = more growth. AID 2326; calls by dose curve; note: potency is the fitted concentration of half-maximal effect; actives are rising curves; nearly all actives have a fitted effect of over 50% in size
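S. cerevisiae expressing influenza A NS1, grown in glucose, washed, then diluted 1:100 into pH 6.0 -URA galactose medium with 23 nl compound. Growth recovery read as OD600; NS1-free strain serves as control.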
LmPK inh = LmPK (Leishmania mexicana) enzyme inhibition | Q27686 | purified LmPK, Kinase-Glo ATP luminescence, 1 h | Potency, µM (series often up to 57.5 µM), inactives show at the top dose activity change, negative = inhibition, usual class: inhibitors | 0.37% of 290,000 active; note: potency is the fitted concentration of half-maximal effect; % is set by controls: 0 for no effect and ±100 for the full control effect
Target sequence (Q27686 whole entry, looked up): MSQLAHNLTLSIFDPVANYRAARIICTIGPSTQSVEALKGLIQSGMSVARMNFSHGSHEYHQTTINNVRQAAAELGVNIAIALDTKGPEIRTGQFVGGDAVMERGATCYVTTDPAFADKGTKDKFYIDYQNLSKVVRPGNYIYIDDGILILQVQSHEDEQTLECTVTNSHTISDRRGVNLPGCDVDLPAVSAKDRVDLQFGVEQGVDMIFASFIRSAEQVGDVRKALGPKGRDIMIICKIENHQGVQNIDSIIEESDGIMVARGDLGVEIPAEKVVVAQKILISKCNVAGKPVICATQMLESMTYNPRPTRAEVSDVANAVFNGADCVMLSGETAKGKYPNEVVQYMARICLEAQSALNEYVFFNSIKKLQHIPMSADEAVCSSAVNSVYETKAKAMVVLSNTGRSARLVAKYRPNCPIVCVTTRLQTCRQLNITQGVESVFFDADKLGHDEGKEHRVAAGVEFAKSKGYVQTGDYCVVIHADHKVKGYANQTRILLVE
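0.1 nM LmPK, 0.5 mM PEP, 0.1 mM ADP; 50 mM imidazole pH 7.2, 7 mM MgCl2, 50 mM KCl; 1 h RT. Kinase-Glo luminescence readout, normalized to no-enzyme (full inhibition) and uninhibited wells.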
TbPYK inhibitor = inhibitors of Trypanosoma brucei pyruvate kinase. Q57TT1. TbPYK enzyme, Kinase-Glo Plus ATP luminescence, 45 min. Potency, µM (series often up to 76.8 µM), without a hit: top-dose activity, negative = inhibition, usual class: inhibitors. 0.12% of 410,000 active. AID 624173; note: potency is the fitted concentration of half-maximal effect; % is set by controls: 0 for no effect and ±100 for the full control effect; nearly all actives have a fitted effect of over 50% in size
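Luminescent Kinase-Glo Plus end-point after 45 min room-temperature reaction of T. brucei pyruvate kinase started with 130 uM ADP (final). Buffer TEA 50 mM pH 7.2 with KCl, MgCl2, BSA, Tween-20; titration-based qHTS with fitted concentration-effect curves.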
Shiga inhibitor = inhibitors of Shiga toxin in Vero cells | Vero cells, Shiga toxin protein synthesis inhibition reporter | inhibition, % at 38.7 µM | 9.2% of 290,000 active; in the data active = inhibition mostly above about 28%, no sharp cut-off; inactive = mostly below about 43%; note: 0% is about no effect
CHX counter = affects cycloheximide protein synthesis inhibition readout, counter-screen | 12% of 300,000 active | max response, % | cell reporter, cycloheximide protein synthesis inhibition counterscreen | AID 2314; in the data active = max response mostly above about 13%, no sharp cut-off; inactive = mostly below about 14%; note: read at 38.3 µM for the half of the compounds with a filed dose; 0% is about no effect
The depositor's hits bear a star; ? = inconclusive; nt = not tested or not shown; + = active, no number. The sample as a whole holds a higher share of hits than the screen did. Unless noted, calls come from the whole dose curve; as a rule, active = well fitted curve in the direction sought with a large enough effect; inconclusive = small, poorly fitted or top-dose-only effect, or another doubt; inactive = no such curve, though single readings can be large; an effect the other way counts as inactive or inconclusive.

SMILES	SARS PLpro yeast	NS1 inh	LmPK inh	TbPYK inhibitor	Shiga inhibitor	CHX counter
CCc1ccc(-c2ccc(C(=O)C(F)(F)F)[nH]2)cc1	-3%	-20%	1%	3%	126*	64*
Nc1nc(CCl)nc(Nc2ccccc2)n1	-5%	nt	-2%	2%	71*	36*
COc1ccc2c(c1)c(=O)oc1cc(O)ccc12	-1%	-4%	0%	0%	-5	2
Cc1cc(C(=O)COC(=O)[C@H](C)NC(=O)c2ccco2)c(C)n1Cc1ccco1	-1%	nt	-2%	-20%	59*	35*
Oc1ccc(NCc2cccc(OCc3ccc(F)cc3)c2)cc1	-3%	7%	-2%	?	45*	24*
COC(=O)c1ccc(CSc2nc3ccccc3[nH]2)o1	-9%	-13%	-2%	-10%	10	11*
c1ccc(-c2nc(-c3cccnc3)cs2)cc1	-5%	-41%	3%	1%	52*	46*
CN(C)S(=O)(=O)c1cccc(NC(=S)N/N=C/c2ccco2)c1	0%	12%	4%	0%	25	14*
COc1ccc(/C=C/C(=O)NC(=S)Nc2ccccn2)cc1	0%	-5%	0%	-1%	90*	47*
O=c1[nH]c(SCc2ccccc2F)nc2ccccc12	0%	2%	7%	1%	3	2
Cc1cc2c(s1)c1cnn(Cc3ccc(Cl)cc3)c(=O)c1n2C	nt	nt	nt	nt	-12	-10
COc1ccccc1-c1ccc(NC2CCCCC2)nn1	-21%	-42%	-1%	-1%	72*	31*
Cc1cc(C)nc(NC(=O)c2cc3ccccc3o2)n1	1%	-20%	-17%	0%	39	4
c1ccc(-c2cn3ccccc3n2)cc1	nt	nt	nt	-19%	nt	nt
Cc1occc1C(=O)NCc1ccccc1	1%	-2%	1%	-2%	30	1
CC(C)COc1ccc(C(=O)Nc2ccccc2[N+](=O)[O-])cc1	-25%	-9%	-10%	-3%	+	53*
Cn1c2ccccc2c(=O)c2cc(NCCCN3CCOCC3)ccc21	3%	nt	nt	-4%	nt	nt
CCc1cccc(NC(=O)c2cnc(SC)nc2-c2ccccc2)c1	nt	nt	nt	1%	nt	nt
C#CCN1C(=O)S/C(=C/C=C/c2ccc(N(C)C)cc2)C1=O	15%	19%	-11%	-10%	116*	47*
CC1CCC2(CC1)NC(=S)N(c1ccccc1)N2 (configuration not stated)	-16%	-60%	20%	-22%	41	24
COc1ccccc1CCNC(=O)C(=O)NCC1OCCN1S(=O)(=O)c1cccs1 (configuration not stated)	-5%	-39%	-10%	4%	25*	34*
COc1cccc(CNCCSc2nnnn2C)c1OCc1ccc(Cl)cc1Cl	nt	nt	nt	-7%	nt	nt
COc1cccc(-c2cc(C(=O)N3CCc4ccccc4C3)no2)c1	-24%	-41%	0%	-16%	6	17*
O=C(/C=C\c1ccc(-c2cccc([N+](=O)[O-])c2)o1)N1CCOCC1	-3%	-8%	-16%	-11%	61*	37*
Cc1cc(Cl)c2oc(C(=O)NCC(C)(C)N3CCOCC3)c(C)c2c1	-9%	-14%	7%	-3%	37	18*
SMILES	SARS PLpro yeast	NS1 inh	LmPK inh	TbPYK inhibitor	Shiga inhibitor	CHX counter
CC(C)(C)C(=O)Nc1nc2cc3c(cc2s1)OCO3	1%	3%	9%	-1%	71*	37*
O=C(C1CC(c2ccccc2O)=NO1)N1CCC2(CC1)OCCO2 (configuration not stated)	5%	-4%	2%	-4%	55	25*
N#Cc1cc2c(nc1SCC(=O)N1CCOCC1)CCCCC2	-11%	8%	1%	-14%	101*	42*
O=C(Nc1ccccc1Cl)c1ccc(-c2ccccn2)s1	-2%	-52%	5%	0%	64*	49*
Cc1cc(NC(=O)Nc2ccc(N(C)C)cc2)c2cc(F)cc(F)c2n1	nt	nt	nt	nt	34*	28*
COc1ccc(-c2cc(-c3ccc(C)cc3)nc3c2COc2ccccc2-3)cc1	nt	nt	nt	-1%	nt	nt
Cc1[nH]c2ccccc2c1C(=O)COC(=O)C1CC(=O)N(Cc2ccccc2)C1 (configuration not stated)	2%	-3%	0%	-9%	14	7
CCC(=O)Nc1cccc(NC(C)=O)c1	-3%	6%	13%	nt	-6	-3
Cc1cc(C(=O)Nc2cc(C(F)(F)F)ccc2N2CCOCC2)no1	?	-12%	-1%	10%	-3	-3
CC1(CC(=O)Nc2ccccc2)NC(=S)N(c2ccccc2)N1 (configuration not stated)	1%	-8%	-14%	-14%	44*	24*
CCc1ccccc1OCC(=O)Nc1ccc(S(N)(=O)=O)cc1	-2%	?	-2%	1%	23	1
Cn1c(-c2ccc(F)cc2)cnc1NCc1cccc(F)c1	-10%	-20%	4%	5%	45	19
Cn1c(=O)c(C(=O)NCCc2ccc(Cl)cc2)c(O)c2ccccc21	0%	9%	1%	3%	15	6
O=C(CSc1nc2ccccc2nc1Cc1ccc(Cl)cc1)Nc1ccc2c(c1)OCO2	nt	nt	nt	-3%	nt	nt
O=[N+]([O-])c1ccccc1CSc1ccccn1	0%	6%	2%	7%	53*	11
COCCN(Cc1ccco1)C(=O)c1cc2c(=O)[nH]c3ccc(C)cc3c2s1	nt	nt	nt	-7%	nt	nt
Cc1cc(NC2CCCCC2)nc2ccccc12	-1%	-6%	-5%	-4%	34	7
O=C(CCNS(=O)(=O)c1cccs1)N1CCCCCC1	4%	9%	1%	-13%	102*	33*
Nc1nc(SCC(=O)c2c(N)n(C3CC3)c(=O)[nH]c2=O)n[nH]1	2%	nt	nt	-15%	nt	nt
CCN(CC)CCOC(=O)c1ccc(NC(=O)c2nn(-c3ccc(C)cc3)c(=O)c3c2c2ccccc2n3C)cc1	nt	nt	nt	3%	nt	nt
C/C(=N\Nc1ncc(Cl)cc1Cl)c1ccc(N2CCOCC2)cc1	-35%	nt	6%	1%	85*	38*
